High-throughput results deposited in PubChem by several laboratories.
Most compounds without a hit are left out; they make up all but 2.5% or so of the library.
697 NFkB inh – inhibitors of PMA/ionomycin-induced NF-kB reporter, 697 cells, primary screen, B-cell NF-kB inhibitor project, cell-based, luminescence, uHTS | 697 B-cell NF-kB luciferase reporter, 16 h | inhibition, % at 4 µM | 330,000 tested, 0.33% active; in the data active = inhibition above about 35%
ANO1 block – TMEM16A chloride channel inhibitors, primary screen, cell-based, HTS | HEK293 TMEM16A/YFP iodide influx fluorescence, ionomycin | normalized B-score (activity score, 25-100; higher = stronger inhibition) at 10 µM | 310,000 tested, 1.2% active | AID 588511, 2011;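 active = ratio plate-corrected score three or more library SD toward inhibition, starting fluorescence score within five deviations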;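 also: score derived from kinetic fluorescence span divided by baseline fluorescence per well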
Target sequence (Q8BHY3 whole entry, looked up): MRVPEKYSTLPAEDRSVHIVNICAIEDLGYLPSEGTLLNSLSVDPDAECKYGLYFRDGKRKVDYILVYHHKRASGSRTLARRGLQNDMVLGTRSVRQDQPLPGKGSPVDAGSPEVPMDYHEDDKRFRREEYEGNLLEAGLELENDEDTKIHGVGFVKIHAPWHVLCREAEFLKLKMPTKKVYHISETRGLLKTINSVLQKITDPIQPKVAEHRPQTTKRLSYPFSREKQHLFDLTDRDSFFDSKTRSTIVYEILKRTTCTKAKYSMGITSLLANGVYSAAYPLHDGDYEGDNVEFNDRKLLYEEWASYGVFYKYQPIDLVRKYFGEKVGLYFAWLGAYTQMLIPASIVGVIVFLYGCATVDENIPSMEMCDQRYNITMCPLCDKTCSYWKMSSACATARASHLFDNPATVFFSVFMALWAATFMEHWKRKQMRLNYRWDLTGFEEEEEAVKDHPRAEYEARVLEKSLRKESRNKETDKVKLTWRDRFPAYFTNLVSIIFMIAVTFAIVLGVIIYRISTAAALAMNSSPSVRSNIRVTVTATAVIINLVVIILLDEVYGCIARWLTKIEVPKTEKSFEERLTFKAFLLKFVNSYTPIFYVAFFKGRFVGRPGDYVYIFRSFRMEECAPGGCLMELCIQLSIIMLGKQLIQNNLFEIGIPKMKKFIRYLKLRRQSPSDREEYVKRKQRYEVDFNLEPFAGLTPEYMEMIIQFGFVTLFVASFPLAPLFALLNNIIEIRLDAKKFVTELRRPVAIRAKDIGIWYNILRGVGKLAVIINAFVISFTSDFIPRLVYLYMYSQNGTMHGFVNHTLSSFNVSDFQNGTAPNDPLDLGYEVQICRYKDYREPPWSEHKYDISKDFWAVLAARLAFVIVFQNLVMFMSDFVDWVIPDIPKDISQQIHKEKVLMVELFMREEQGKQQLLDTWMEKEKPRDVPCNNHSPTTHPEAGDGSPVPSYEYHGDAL
aSyn UTR inh – MLPCN primary screen, SNCA 5' untranslated region. alpha-synuclein 5'UTR reporter, inhibitor activity. AID 1813, 2009. inhibition, % (tested at 7.5 µM). 300,000 tested, 0.82% active; in the data active = inhibition above about 60%;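 also: H4 neuroglioblastoma cells stably carrying SNCA 5'UTR luciferase fusion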
ANO1 activ – TMEM16A chloride channel activators or potentiators, primary screen, cell-based, HTS; B-score at 10 µM; 340,000 tested, 0.3% active; HEK293 TMEM16A/YFP-H148Q/I152L, iodide quench fluorescence; stronger effect = lower value;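 active = fluorescence-ratio B-score plate-corrected deviation score at least 3 library SD below zero, with starting fluorescence score within 5 deviations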;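 also: channel opened by trigger with iodide after compound preincubation; score built on the fluorescence ratio of max minus min over baseline; more negative score means more quench and so TMEM16A activation or potentiation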
Jurkat NFkB inh – inhibitors of induced NF-kB luciferase reporter, primary screen, TCR NF-kB activation inhibitor project, cell-based, luminescence, uHTS | Jurkat, PMA/ionomycin-induced NF-kB luciferase reporter | inhibition, % at 4 µM | 330,000 tested, 0.53% active; in the data active = inhibition above about 50%
KLF5 inhibitor – KLF5 expression inhibitors, primary screen, DLD-1 cells, luminescence; inhibition, % at 5 µM; 290,000 tested, 0.23% active; DLD-1 KLF5 promoter-luciferase reporter;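 active = inhibition above a per-plate limit of that plate's mean compound inhibition plus 3 SD, cut at about 60% in these data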;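 also: higher means less KLF5 promoter-driven luciferase light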
Jurkat NFkB conf – PMA/ionomycin-induced NF-kB reporter inhibitors, Jurkat retest, confirmation, T-cell NF-kB inhibitor project, cell-based, luminescence, single concentration | Jurkat NF-kB luciferase, 16 h | AID 435020, 2010 | shares compounds with Jurkat NFkB inh | inhibition, % at 4 µM | 2,700 tested, 27% active;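 active = inhibition reaching about 45% at 4 µM in either replicate, limit read from the data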
Hits are given with their value; . = inactive; / = no result given.

SMILES	697 NFkB inh	ANO1 block	aSyn UTR inh	ANO1 activ	Jurkat NFkB inh	KLF5 inhibitor	Jurkat NFkB conf
O=[N+]([O-])c1ccccc1/C=C/c1ccc2ccccc2n1	.	.	.	.	.	.	.
O=C(CCNS(=O)(=O)c1ccccc1)NNC(=O)c1cccc(Cl)c1	.	/	/	.	.	/	/
O=c1c2ccccc2oc2cc(-c3ccc4cc[nH]c4c3)ccc12	.	/	/	.	.	/	/
Cc1c(C)c(C)c(C(=O)C2CCN(c3ccc([N+](=O)[O-])cn3)CC2)c(C)c1C	.	.	.	.	73	.	.
Cc1cc(C(=O)CSc2nnc(N)s2)c(C)n1Cc1cccs1	.	.	69.0	.	.	.	.
Cc1cc(NC(=O)CSc2nnc(-c3ccccc3)c(-c3ccccc3)n2)no1	.	.	.	.	60	.	.
CCc1noc(C)c1C(=O)N1CCN(c2cccc(C)c2C)CC1	.	.	.	.	.	/	/
COc1ccc(Cl)cc1NC(=O)CN(C)C(=O)c1cc2c(F)cccc2s1	.	/	/	.	58	/	.
Cc1ccnc(NC(=O)c2cc3cc(F)ccc3s2)c1	.	.	.	.	.	.	.
O=C(Nc1ccc(Cl)c(Cl)c1)c1ccccc1	.	.	/	.	.	/	.
CCN1C(=O)C(=Cc2cccc(OC)c2Oc2ccc([N+](=O)[O-])cc2[N+](=O)[O-])SC1=S	.	.	80.3	.	68.5	.	.
Nc1ncn(C2O[C@H](CO)[C@@H](O)[C@H]2O)c(=O)n1 (some centres not stated)	.	.	/	/	82	/	90
CCOc1ccc(N(CC(=O)NCCc2ccccc2)C(=O)CCC(=O)Nc2nccs2)cc1	.	.	.	.	.	.	/
O=C1Nc2cc(Cl)ccc2C1(N1CCNCC1)C(F)(F)F (configuration not stated)	.	.	.	.	.	.	/
CN1C[C@@H]2[C@@H]3C(=O)N(Cc4ccccc4)C(=O)[C@@H]3[C@](C)(C1=O)N2C(=O)c1ccc(F)cc1	/	/	/	.	/	/	/
COc1ccc(C)cc1NC(=O)COC(=O)CCC(=O)c1cccs1	.	/	/	.	.	/	/
Cc1ccc2c(c1)C(=O)C(=O)N2Cc1ccc(Cl)cc1	.	/	/	.	.	/	/
COc1ccc(N2C(N)=NC(N)=NC23CCCC3)cc1	.	.	.	.	.	.	/
CCOC(=O)c1ccc(NC(=O)N2CCc3ccccc3C2)cc1	.	.	.	.	.	.	/
CCOC(=O)c1c(C)[nH]c(C(=O)Nc2ccc(C)c(Cl)c2)c1C	.	.	.	/	.	.	.
CC(C)c1ccc(OCc2cccc(C(=O)N/N=C/c3cccnc3)c2)cc1	/	.	.	.	/	.	/
COc1ccc2[nH]c3c(N4CCC(O)(c5cccc(C(F)(F)F)c5)CC4)ncnc3c2c1	.	100	.	.	50.8	.	.
Nc1nc(-c2ccccc2)cc(N2CCCCC2)n1	.	.	.	.	55	.	.
Cc1nc2c(=O)[nH]c(=S)[nH]c2[nH]c1=O	/	/	/	.	/	/	/
O=C(NCC1CCN(Cc2ccc(F)cc2)CC1)Nc1cc(F)ccc1F	.	.	.	.	.	.	/
SMILES	697 NFkB inh	ANO1 block	aSyn UTR inh	ANO1 activ	Jurkat NFkB inh	KLF5 inhibitor	Jurkat NFkB conf
Cc1sc(NC(=O)c2oc3ccccc3c2C)c(C#N)c1C	.	.	.	.	.	.	/
O=C(/C=C/c1ccc(O)c(O)c1)OCCc1ccccc1	.	100	.	.	54.8	/	.
Oc1ccc2ccccc2c1/C=N/Nc1nnc(-c2ncc[nH]2)c2ccccc12	.	.	101.7	.	71.1	.	76.9
COc1cc(CC(=O)NCc2ccco2)cc(OC)c1OC	.	.	.	.	.	.	/
Cc1cccc(/C=N/Nc2nncc3ccccc23)c1	.	.	.	.	.	.	.
COc1ccc(C2C(C(=O)Nc3cc(OC)c(OC)c(OC)c3)c3ccccc3C(=O)N2C)cc1 (configuration not stated)	.	.	98	.	75	.	.
Cc1cc(NCCCn2ccnc2)n2nc(C)c(-c3ccccc3)c2n1	.	.	.	.	.	.	/
CC(C)(C)NC(=O)NC(=O)COC(=O)C1CCN(S(=O)(=O)c2cccs2)CC1	.	/	/	.	.	/	/
C=CCNC(=O)/C(C#N)=C\c1cc(Cl)c(O)c(OCC)c1	/	.	.	.	/	.	/
CCc1nn(C(C)C(=O)N(C)Cc2ccccc2)c(=O)c2cc3occc3n12 (configuration not stated)	.	.	.	.	.	.	/
CN1CCN(c2ccc(NC(=O)c3ccc(-c4ccccc4F)o3)cc2)CC1	.	/	/	.	.	/	.
CN(C)S(=O)(=O)c1cccc(C(=O)Nc2ccc3c(c2)CCC3)c1	.	.	.	.	.	.	.
CCOC(=O)c1ccc(NC(=O)N2CCc3ccccc32)cc1	.	.	.	.	.	.	.
COc1cccc(C2=NN(S(C)(=O)=O)C(c3cccs3)C2)c1 (configuration not stated)	.	.	.	.	.	.	/
COc1ccc(Cn2c(=S)[nH]c3ccccc3c2=O)cc1	.	.	.	.	.	.	/
CC(C)Nc1ccc(C(CC(N)=O)NC(=O)c2ccc(Br)cc2)cc1[N+](=O)[O-] (configuration not stated)	.	.	.	.	59	/	.
CC1(C)N=C(N)N=C(N)N1c1cccc(C#N)c1	/	/	/	.	/	/	/
COc1ccc([N+](=O)[O-])cc1NC(=O)Cc1ccccc1Cl	.	.	.	.	.	.	/
O=C(Nc1ccccn1)c1sc2cccc(F)c2c1Cl	.	.	/	.	.	.	.
O=C(Nc1nc2cc3c(cc2s1)OCO3)C1CCCCC1	.	.	.	.	.	.	.
CC[n+]1c(/C=C2\C=C(C)CC(C)(C)C2)sc2ccccc21	.	.	.	.	.	.	/
COc1ccc(C(=O)Nc2ccc3[nH]c(-c4cccc(OC)c4)cc(=O)c3c2)cc1	.	.	.	.	85	.	49
O=C(Nc1nc2cc3c(cc2s1)OCO3)C1CC1	.	.	.	.	.	.	/
COc1cc(NC(=O)c2cc(-c3ccccc3Cl)on2)cc(OC)c1OC	.	.	.	.	.	.	/
O=S(=O)(/N=C(/Nc1nc2ccccc2s1)c1ccccc1)c1ccccc1	.	/	/	.	.	/	.
CC(Oc1ccc(Br)cc1Cl)C(=O)Nc1ccncc1 (configuration not stated)	.	.	.	.	53.3	.	.
